# Legend:
# Assay in all cases: DAPPL (digital affinity profiling via proximity ligation, sequencing); 10 mM Tris-HCl pH 7.5, 50 mM NaCl, 1 mM DTT, 4% glycerol, room temperature, 30 min; GST-TFs on glutathione beads, 16-mer random dsDNA library, 0.1% formaldehyde crosslink after washing; high values mean tight binding
# FLI1 = biological target: T1, FLI1 (Homo sapiens, UniProt Q01543 1-452); conditions: protein: recombinant; tags: N-terminal GST; dsDNA, one strand shown
# T1 sequence: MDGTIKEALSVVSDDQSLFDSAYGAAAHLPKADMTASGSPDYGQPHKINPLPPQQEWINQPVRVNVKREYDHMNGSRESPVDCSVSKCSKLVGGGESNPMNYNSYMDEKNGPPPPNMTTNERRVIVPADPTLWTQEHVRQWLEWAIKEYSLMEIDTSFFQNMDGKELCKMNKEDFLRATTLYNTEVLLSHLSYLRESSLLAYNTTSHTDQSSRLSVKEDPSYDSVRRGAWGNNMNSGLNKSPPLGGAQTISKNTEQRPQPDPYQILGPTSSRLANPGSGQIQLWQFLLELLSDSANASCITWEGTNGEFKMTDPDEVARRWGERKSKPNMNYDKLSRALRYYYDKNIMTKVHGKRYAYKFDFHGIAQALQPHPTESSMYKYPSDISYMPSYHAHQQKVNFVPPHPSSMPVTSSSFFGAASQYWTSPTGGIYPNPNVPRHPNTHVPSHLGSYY
# In short: (§1)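 Pools were built from human transcription factors expressed in yeast as GST fusions, captured on glutathione beads and DNA-barcoded, along with a tag-only sample. Incubation with 200 nmole of a 16-mer random double-stranded DNA library lasted 30 min at room temperature in Tris/NaCl/DTT/glycerol buffer, and was followed by washing, 0.1% formaldehyde crosslinking, proximity ligation, PCR amplification and Illumina NextSeq500 sequencing. Binding signal is the quotient of each hexamer's read frequency for a factor and its frequency for the tag-only sample.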
# ELK1 = biological target: T2, ELK1 (Homo sapiens, UniProt P19419 1-428); conditions: protein: recombinant; tags: N-terminal GST; dsDNA, one strand shown
# T2 sequence: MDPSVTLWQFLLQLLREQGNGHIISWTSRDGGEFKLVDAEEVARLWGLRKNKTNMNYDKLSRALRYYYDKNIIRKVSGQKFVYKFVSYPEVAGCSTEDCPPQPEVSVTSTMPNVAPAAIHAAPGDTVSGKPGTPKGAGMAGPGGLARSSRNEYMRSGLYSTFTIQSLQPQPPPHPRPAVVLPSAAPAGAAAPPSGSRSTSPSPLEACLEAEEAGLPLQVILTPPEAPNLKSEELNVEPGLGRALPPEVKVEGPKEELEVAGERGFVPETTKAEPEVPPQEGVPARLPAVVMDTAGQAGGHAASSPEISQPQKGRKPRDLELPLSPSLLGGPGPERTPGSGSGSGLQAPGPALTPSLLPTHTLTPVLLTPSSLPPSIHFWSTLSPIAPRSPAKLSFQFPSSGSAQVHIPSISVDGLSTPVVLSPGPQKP
# In short: as §1
# GABPA = biological target: T3, GABPA (Homo sapiens, UniProt Q06546 1-454); conditions: protein: recombinant; tags: N-terminal GST; dsDNA, one strand shown
# T3 sequence: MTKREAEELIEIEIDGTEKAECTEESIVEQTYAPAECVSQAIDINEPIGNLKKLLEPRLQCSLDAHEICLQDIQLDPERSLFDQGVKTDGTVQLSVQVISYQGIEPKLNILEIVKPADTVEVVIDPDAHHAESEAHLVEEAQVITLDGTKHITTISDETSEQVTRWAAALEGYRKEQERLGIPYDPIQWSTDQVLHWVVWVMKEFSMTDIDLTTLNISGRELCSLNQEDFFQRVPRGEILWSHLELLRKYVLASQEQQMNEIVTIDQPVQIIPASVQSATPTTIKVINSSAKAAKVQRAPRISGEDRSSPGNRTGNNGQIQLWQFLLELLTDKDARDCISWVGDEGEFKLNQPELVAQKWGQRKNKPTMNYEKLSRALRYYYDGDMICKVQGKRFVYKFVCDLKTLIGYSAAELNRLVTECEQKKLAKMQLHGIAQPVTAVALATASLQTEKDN
# In short: as §1
# ERG = biological target: T4, ERG (Homo sapiens, UniProt P11308 1-479); conditions: protein: recombinant; tags: N-terminal GST; dsDNA, one strand shown
# T4 sequence: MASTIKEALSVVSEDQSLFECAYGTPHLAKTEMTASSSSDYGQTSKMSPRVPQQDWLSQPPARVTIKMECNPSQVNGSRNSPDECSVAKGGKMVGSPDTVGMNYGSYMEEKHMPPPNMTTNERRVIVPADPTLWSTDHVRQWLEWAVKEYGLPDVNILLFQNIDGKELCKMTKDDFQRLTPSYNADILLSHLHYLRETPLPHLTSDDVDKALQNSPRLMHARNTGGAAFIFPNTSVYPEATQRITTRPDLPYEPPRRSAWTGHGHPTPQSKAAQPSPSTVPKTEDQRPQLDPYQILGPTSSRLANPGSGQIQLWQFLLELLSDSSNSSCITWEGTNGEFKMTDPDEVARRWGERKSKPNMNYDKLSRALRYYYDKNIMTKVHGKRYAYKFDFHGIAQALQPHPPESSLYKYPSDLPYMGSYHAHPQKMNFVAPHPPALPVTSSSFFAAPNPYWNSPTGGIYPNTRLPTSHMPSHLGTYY
# In short: as §1
# ELF1 = ELF1 (Homo sapiens, UniProt P32519 1-619); conditions: protein: recombinant; tags: N-terminal GST; dsDNA, one strand shown
# Sequence of ELF1 (P32519 whole entry): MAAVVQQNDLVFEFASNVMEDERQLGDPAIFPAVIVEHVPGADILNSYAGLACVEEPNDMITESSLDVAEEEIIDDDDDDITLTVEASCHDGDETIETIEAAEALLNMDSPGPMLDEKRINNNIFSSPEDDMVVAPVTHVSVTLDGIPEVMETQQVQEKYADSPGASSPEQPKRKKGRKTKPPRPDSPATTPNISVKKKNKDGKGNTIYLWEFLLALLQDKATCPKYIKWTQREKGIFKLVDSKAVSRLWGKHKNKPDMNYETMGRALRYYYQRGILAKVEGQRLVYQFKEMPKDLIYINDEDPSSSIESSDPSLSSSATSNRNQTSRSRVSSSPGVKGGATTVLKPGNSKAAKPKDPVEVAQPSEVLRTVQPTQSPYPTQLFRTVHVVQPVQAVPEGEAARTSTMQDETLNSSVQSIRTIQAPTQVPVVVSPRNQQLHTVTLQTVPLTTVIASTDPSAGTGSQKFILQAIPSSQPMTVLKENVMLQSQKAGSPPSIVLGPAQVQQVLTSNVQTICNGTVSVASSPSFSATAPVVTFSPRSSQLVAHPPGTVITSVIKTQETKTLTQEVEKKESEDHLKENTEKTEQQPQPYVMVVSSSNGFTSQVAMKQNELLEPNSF
# In short: as §1
# EHF = biological target: T5, EHF (Homo sapiens, UniProt Q9NZC4 1-300); conditions: protein: recombinant; tags: N-terminal GST; dsDNA, one strand shown
# T5 sequence: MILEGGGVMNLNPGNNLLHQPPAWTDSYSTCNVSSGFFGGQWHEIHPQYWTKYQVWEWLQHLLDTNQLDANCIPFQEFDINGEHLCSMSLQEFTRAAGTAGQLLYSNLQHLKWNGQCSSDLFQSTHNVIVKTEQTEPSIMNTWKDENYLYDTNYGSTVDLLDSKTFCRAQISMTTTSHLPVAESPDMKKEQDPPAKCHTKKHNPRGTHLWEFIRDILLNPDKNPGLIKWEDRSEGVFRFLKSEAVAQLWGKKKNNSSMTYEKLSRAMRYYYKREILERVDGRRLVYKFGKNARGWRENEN
# In short: as §1
# SPI1 = SPI1 (Homo sapiens, UniProt P17947 1-270); conditions: protein: recombinant; tags: N-terminal GST; dsDNA, one strand shown
# In short: as §1
# SPIB = SPIB (Homo sapiens, UniProt Q01892 1-262); conditions: protein: recombinant; tags: N-terminal GST; dsDNA, one strand shown
# Sequence of SPIB (Q01892 whole entry): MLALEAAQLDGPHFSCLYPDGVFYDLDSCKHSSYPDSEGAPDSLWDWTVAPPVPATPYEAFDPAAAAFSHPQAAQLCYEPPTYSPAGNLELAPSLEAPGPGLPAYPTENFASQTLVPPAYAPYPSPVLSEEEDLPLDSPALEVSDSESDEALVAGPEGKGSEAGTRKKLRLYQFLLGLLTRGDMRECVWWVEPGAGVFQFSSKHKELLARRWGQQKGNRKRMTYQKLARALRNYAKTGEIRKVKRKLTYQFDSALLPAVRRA
# In short: as §1
# ELK3 = biological target: T6, ELK3 (Homo sapiens, UniProt P41970 1-407); conditions: protein: recombinant; tags: N-terminal GST; dsDNA, one strand shown
# T6 sequence: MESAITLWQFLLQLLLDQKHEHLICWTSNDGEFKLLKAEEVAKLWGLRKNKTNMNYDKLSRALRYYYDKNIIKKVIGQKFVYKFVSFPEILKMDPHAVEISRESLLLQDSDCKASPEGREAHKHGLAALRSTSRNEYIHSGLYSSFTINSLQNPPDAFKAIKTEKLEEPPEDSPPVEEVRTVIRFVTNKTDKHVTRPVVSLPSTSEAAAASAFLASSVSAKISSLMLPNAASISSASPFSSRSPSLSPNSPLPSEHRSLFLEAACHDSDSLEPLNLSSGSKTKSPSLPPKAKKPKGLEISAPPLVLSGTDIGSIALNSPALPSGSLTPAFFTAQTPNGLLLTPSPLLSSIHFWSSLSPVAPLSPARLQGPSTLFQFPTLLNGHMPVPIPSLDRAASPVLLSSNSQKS
# In short: as §1
# FEV = biological target: T7, FEV (Homo sapiens, UniProt Q99581 1-238); conditions: protein: recombinant; tags: N-terminal GST; dsDNA, one strand shown
# T7 sequence: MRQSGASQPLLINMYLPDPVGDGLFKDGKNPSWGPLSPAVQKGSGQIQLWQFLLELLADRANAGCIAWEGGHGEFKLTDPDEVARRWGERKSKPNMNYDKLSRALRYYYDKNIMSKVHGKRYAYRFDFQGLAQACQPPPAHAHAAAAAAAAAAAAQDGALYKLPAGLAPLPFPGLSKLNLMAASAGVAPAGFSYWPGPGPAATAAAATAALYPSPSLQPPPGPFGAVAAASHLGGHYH
# In short: as §1
# ETV5 = ETV5 (Homo sapiens, UniProt P41161 1-510); conditions: protein: recombinant; tags: N-terminal GST; dsDNA, one strand shown
# Sequence of ETV5 (P41161 whole entry): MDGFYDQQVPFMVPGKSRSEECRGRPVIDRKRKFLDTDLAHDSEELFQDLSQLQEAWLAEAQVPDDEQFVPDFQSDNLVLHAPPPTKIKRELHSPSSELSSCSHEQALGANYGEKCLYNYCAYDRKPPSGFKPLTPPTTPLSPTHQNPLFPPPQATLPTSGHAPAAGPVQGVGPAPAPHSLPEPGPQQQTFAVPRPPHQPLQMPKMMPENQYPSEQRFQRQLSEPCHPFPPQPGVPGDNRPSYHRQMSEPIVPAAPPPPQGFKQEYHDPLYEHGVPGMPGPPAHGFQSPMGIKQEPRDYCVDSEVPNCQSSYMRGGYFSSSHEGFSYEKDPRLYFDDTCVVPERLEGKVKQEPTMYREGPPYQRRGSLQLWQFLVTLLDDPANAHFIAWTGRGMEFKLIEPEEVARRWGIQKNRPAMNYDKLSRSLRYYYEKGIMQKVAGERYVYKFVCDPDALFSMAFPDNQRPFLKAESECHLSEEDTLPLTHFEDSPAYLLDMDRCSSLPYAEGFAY
# In short: as §1
# HSF1 = HSF1 (Homo sapiens, UniProt Q00613 1-529); conditions: protein: recombinant; tags: N-terminal GST; chain copies: 3; dsDNA, one strand shown
# Sequence of HSF1 (Q00613 whole entry): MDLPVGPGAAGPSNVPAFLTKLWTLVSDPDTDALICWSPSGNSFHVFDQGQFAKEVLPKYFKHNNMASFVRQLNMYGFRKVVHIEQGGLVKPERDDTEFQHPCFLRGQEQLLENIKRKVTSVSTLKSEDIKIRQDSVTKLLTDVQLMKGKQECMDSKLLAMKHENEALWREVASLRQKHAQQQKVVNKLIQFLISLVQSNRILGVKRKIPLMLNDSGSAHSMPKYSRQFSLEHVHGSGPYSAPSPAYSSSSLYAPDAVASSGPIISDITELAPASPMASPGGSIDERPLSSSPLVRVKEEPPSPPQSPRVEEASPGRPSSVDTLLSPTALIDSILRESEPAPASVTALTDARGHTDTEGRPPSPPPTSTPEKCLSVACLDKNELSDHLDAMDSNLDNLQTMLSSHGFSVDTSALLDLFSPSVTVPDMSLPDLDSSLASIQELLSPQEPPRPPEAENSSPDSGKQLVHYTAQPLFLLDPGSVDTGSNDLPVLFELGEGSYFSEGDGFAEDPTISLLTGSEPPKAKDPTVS
# In short: as §1
# SPIC = biological target: T8, SPIC (Homo sapiens, UniProt Q8N5J4 1-248); conditions: protein: recombinant; tags: N-terminal GST; dsDNA, one strand shown
# T8 sequence: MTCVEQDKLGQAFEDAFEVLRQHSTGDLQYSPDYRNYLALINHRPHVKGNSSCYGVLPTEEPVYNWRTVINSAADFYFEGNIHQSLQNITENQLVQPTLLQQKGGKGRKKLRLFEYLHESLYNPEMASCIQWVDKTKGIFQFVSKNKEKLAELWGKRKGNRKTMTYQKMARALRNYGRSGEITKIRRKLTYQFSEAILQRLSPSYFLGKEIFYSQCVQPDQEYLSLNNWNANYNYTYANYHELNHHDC
# In short: as §1
# ELF4 = ELF4 (Homo sapiens, UniProt Q99607 1-663); conditions: protein: recombinant; tags: N-terminal GST; dsDNA, one strand shown
# Sequence of ELF4 (Q99607 whole entry): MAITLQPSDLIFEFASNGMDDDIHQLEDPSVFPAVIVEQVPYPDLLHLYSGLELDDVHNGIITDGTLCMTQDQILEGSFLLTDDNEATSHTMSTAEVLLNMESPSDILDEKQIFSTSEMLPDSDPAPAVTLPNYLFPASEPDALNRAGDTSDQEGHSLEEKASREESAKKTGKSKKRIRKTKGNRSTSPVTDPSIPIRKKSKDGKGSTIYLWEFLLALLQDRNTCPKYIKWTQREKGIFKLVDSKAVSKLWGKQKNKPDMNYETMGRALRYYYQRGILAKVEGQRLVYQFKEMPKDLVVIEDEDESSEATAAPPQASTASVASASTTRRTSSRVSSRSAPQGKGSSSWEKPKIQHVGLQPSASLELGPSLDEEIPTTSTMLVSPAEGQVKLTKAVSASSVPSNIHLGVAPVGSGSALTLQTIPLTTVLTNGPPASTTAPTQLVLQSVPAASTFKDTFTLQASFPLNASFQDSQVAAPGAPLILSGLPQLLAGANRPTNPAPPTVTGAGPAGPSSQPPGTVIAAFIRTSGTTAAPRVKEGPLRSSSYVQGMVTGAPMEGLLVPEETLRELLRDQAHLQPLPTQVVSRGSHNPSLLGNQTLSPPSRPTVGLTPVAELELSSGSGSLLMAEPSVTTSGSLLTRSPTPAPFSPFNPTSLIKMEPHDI
# In short: as §1
# ELK4 = biological target: T9, ELK4 (Homo sapiens, UniProt P28324-2 1-405); conditions: protein: recombinant; tags: N-terminal GST; dsDNA, one strand shown
# T9 sequence: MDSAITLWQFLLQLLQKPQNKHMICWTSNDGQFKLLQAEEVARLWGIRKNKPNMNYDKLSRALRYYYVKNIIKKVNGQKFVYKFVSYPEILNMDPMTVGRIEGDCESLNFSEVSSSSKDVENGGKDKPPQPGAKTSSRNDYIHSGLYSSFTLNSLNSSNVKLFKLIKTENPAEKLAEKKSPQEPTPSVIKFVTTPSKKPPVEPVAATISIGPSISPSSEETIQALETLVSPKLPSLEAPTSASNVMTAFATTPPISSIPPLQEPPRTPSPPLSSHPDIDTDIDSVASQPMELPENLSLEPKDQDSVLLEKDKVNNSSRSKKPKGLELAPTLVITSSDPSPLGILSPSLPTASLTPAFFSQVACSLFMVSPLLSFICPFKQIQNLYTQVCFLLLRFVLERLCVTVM
# In short: as §1
# ETV2 = biological target: T10, ETV2 (Homo sapiens, UniProt O00321 1-342); conditions: protein: recombinant; tags: N-terminal GST; dsDNA, one strand shown
# T10 sequence: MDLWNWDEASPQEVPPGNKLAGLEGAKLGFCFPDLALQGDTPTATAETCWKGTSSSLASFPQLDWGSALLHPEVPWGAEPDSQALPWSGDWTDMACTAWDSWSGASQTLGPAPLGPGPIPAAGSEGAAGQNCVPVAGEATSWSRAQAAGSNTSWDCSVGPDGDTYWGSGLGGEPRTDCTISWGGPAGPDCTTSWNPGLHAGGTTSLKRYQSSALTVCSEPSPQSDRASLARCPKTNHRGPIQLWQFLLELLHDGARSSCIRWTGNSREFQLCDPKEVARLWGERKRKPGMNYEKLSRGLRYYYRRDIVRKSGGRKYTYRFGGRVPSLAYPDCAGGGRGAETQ
# In short: as §1
# ELF3 = biological target: T11, ELF3 (Homo sapiens, UniProt P78545 1-371); conditions: protein: recombinant; tags: N-terminal GST; dsDNA, one strand shown
# T11 sequence: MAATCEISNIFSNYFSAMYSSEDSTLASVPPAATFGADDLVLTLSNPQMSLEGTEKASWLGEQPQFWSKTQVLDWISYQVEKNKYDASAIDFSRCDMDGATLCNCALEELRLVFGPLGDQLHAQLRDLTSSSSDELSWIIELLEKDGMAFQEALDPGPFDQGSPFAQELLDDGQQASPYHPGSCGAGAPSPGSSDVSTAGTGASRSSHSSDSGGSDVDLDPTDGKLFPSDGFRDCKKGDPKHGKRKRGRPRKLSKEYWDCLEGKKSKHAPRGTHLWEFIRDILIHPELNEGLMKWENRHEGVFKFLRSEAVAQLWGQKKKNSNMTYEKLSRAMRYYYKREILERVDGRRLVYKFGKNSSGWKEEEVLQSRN
# In short: as §1
# CRX = CRX (Homo sapiens, UniProt O43186 1-299); conditions: protein: recombinant; tags: N-terminal GST; dsDNA, one strand shown
# Sequence of CRX (O43186 whole entry): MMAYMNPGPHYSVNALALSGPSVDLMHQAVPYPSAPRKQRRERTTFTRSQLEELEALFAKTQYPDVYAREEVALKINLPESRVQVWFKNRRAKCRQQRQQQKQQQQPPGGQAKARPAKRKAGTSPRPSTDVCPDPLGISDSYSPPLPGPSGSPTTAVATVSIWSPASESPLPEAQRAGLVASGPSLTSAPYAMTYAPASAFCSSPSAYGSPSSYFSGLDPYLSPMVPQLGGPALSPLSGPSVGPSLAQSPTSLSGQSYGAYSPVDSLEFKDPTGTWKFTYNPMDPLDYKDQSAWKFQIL
# In short: as §1
# ETV1 = ETV1 (Homo sapiens, UniProt P50549 1-477); conditions: protein: recombinant; tags: N-terminal GST; dsDNA, one strand shown
# Sequence of ETV1 (P50549 whole entry): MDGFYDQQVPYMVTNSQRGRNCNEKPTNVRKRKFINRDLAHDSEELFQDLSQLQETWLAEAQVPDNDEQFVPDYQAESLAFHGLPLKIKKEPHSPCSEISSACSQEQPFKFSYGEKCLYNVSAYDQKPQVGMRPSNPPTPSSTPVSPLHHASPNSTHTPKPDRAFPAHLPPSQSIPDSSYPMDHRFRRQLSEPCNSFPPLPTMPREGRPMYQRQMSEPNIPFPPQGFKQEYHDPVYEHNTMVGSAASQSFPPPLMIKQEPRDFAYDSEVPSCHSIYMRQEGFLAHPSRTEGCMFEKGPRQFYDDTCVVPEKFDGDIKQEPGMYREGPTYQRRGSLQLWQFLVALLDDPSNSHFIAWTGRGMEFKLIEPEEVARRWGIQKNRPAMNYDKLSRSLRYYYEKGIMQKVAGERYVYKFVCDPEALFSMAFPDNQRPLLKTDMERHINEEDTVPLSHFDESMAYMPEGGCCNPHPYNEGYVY
# In short: as §1
sequence,measurement,setting,value
AGCCCC,binding signal,FLI1,"1.09 fold enrichment (6-mer frequency, TF over GST control)"
same,binding signal,ELK1,"1.01 fold enrichment (6-mer frequency, TF over GST control)"
same,binding signal,GABPA,"1.11 fold enrichment (6-mer frequency, TF over GST control)"
same,binding signal,ERG,"1.06 fold enrichment (6-mer frequency, TF over GST control)"
same,binding signal,ELF1,"1.05 fold enrichment (6-mer frequency, TF over GST control)"
same,binding signal,EHF,"1.05 fold enrichment (6-mer frequency, TF over GST control)"
same,binding signal,SPI1,"1.02 fold enrichment (6-mer frequency, TF over GST control)"
same,binding signal,SPIB,"1.08 fold enrichment (6-mer frequency, TF over GST control)"
same,binding signal,ELK3,"1.07 fold enrichment (6-mer frequency, TF over GST control)"
same,binding signal,FEV,"1.12 fold enrichment (6-mer frequency, TF over GST control)"
same,binding signal,ETV5,"1.14 fold enrichment (6-mer frequency, TF over GST control)"
same,binding signal,HSF1,"1.02 fold enrichment (6-mer frequency, TF over GST control)"
same,binding signal,SPIC,"1.09 fold enrichment (6-mer frequency, TF over GST control)"
same,binding signal,ELF4,"1.07 fold enrichment (6-mer frequency, TF over GST control)"
same,binding signal,ELK4,"1.17 fold enrichment (6-mer frequency, TF over GST control)"
same,binding signal,ETV2,"1.23 fold enrichment (6-mer frequency, TF over GST control)"
same,binding signal,ELF3,"1.15 fold enrichment (6-mer frequency, TF over GST control)"
same,binding signal,CRX,"1.17 fold enrichment (6-mer frequency, TF over GST control)"
same,binding signal,ETV1,"1.02 fold enrichment (6-mer frequency, TF over GST control)"
